SMILES strings stand for the structures. Counter-ions that a name gives are not always drawn.

The test system of this assay is Saccharomyces cerevisiae BY4741 SeMeCo community. The experiment in a line: z-score of subpopulation abundance vs DMSO median, subpopulation auxotrophic for H; higher = larger share of this subpopulation than in DMSO controls. Conditions: 10 µM; 24 h; SM minimal medium; subpopulation (auxotrophy): H. The procedure:
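Fluorescent four-plasmid SeMeCo (self-establishing metabolically cooperating S. cerevisiae BY4741 community; plasmids pH-mRuby2, pL-mWasabi, pU-eCFP, pM-TagRFP657) was grown 24 h in minimal SM medium with each Selleck FDA-approved drug at 10 µM in 384-well plates. Cells were fixed and imaged by high-content confocal microscopy. For each auxotrophic subpopulation (and the prototroph), a z-score gives the deviation from the DMSO vehicle-control population median.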
On to `C[C@@H]1CC[C@H]2[C@@H](C)C(=O)O[C@@H]3O[C@@]4(C)CC[C@@H]1[C@]32OO4` [Artemisinin], for which the “z-score of subpopulation abundance” value was determined as 1.06. Next, `C=CN1CCCC1=O.II` [Povidone iodine]: 1.96; `COc1ccc2c3c([nH]c2c1)C(C)=NCC3` [Harmaline]: 2.23.

For the compound `C[C@@H]1O[C@@H](O[C@H]2C[C@@H](O)[C@]3(CO)[C@H]4[C@H](O)C[C@]5(C)[C@@H](C6=CC(=O)OC6)CC[C@]5(O)[C@@H]4CC[C@]3(O)C2)[C@H](O)[C@H](O)[C@H]1O` [Ouabain], the “z-score of subpopulation abundance” value was -1.13. Then `CCCCCCCCCCCCCCCC[n+]1ccccc1` [Cetylpyridinium Chloride], with 19.3; and `CC(=O)OCC1=C(C(=O)O)N2C(=O)C(N)C2SC1` (stereo not given) [7-Aminocephalosporanic acid], with 0.4. Then `CC(C)=CCOc1c2occc2cc2ccc(=O)oc12` [Imperatorin], with 0.08; and `CN(C)C(=O)Oc1cccc([N+](C)(C)C)c1` [Neostigmine Bromide], with 0.03.

Turning to `C[N+](C)(C)CCCCCCCCCC[N+](C)(C)C` [Decamethonium Bromide], the “z-score of subpopulation abundance” value turned out to be 0.07. Next, `O=c1cccc2n1C[C@@H]1CNC[C@H]2C1` [Cytisine]: -0.04. Then `CC[C@@]1(O)C(=O)OCc2c1cc1n(c2=O)Cc2cc3ccccc3nc2-1` [Camptothecin], with -1.03.

As to `C=C(C)[C@H]1Cc2c(ccc3c2O[C@@H]2COc4cc(OC)c(OC)cc4[C@@H]2C3=O)O1` [Rotenone (Barbasco)], the “z-score of subpopulation abundance” value was found to be 0.51.

Take `NCCc1c[nH]c2ccc(O)cc12` [Serotonin HCl]: the “z-score of subpopulation abundance” value was -1.54.

In the case of `CCC1=C[C@H]2CN3CCc4c([nH]c5ccccc45)[C@](C(=O)OC)(C2)[C@H]13` [Catharanthine], the “z-score of subpopulation abundance” value is -0.99.

As to `O=C(O[C@H]1C[N+]2(CCCOc3ccccc3)CCC1CC2)C(O)(c1cccs1)c1cccs1` [Aclidinium Bromide], the “z-score of subpopulation abundance” value is -0.92. Then `N[C@@H]1C[C@H]1c1ccccc1` [Tranylcypromine (2-PCPA) HCl], with -0.67; and `Cc1cc(O)ccc1Cl` [Chlorocresol], with -0.85.

In the case of `CC[N+](C)(CC)CCOC(=O)C(O)(c1ccccc1)c1ccccc1` [Methylbenactyzine Bromide], the “z-score of subpopulation abundance” value amounted to 0.06. Next, `Cn1cc(C2=C(c3cn(C4CCN(Cc5ccccn5)CC4)c4ccccc34)C(=O)NC2=O)c2ccccc21`: -2.71; `CN1[C@@H]2CC[C@H]1C[C@@H](OC(=O)C(CO)c1ccccc1)C2` (stereo not given in full) [Atropine sulfate monohydrate]: -0.43. Next, `C#C[C@]1(O)C=C[C@H]2[C@@H]3CCC4=CC(=O)CC[C@@H]4[C@H]3CC[C@@]21CC` [Gestodene]: 0.25; `CCN(C)C(=O)Oc1cccc([C@H](C)N(C)C)c1` [Rivastigmine Tartrate]: -0.17; `CN1[C@@H]2CC[C@H]1C[C@@H](OC(=O)[C@H](CO)c1ccccc1)C2` [Hyoscyamine]: -0.74. As to `CN(C)[C@@H]1C(=O)C(C(N)=O)=C(O)[C@@]2(O)C(=O)C3=C(O)c4c(O)cccc4[C@@](C)(O)[C@H]3C[C@@H]12` [Tetracycline HCl], the “z-score of subpopulation abundance” value worked out at 1.08.

As to `O=c1[nH]c2ccccc2n1CCCN1CCC(n2c(=O)[nH]c3cc(Cl)ccc32)CC1` [Domperidone], the “z-score of subpopulation abundance” value was determined as 0.24. Then `Nc1nc(N)nc(NC2CC2)n1` [Cyromazine], with 0.14; and `CCN(CC)CCOC(=O)C(O)(c1ccccc1)c1ccccc1` [Benactyzine hydrochloride], with -0.16; and `CC[C@@H](C(N)=O)N1CCCC1=O` [Levetiracetam], with -0.46.

As to `COc1ccc(C(CN(C)C)C2(O)CCCCC2)cc1` (stereo not given) [Venlafaxine], the “z-score of subpopulation abundance” value was -1.33. Then `CC[C@H]1[C@@H]2C[C@H]3[C@@H]4N(C)c5ccccc5[C@]45C[C@@H]([C@@H]2[C@H]5O)N3[C@@H]1O` [Ajmaline], with -0.87; and `Nc1ccncc1` [4-Aminopyridine], with -0.01. As for `CN1c2ccccc2C(NCCCCCCC(=O)O)c2ccc(Cl)cc2S1(=O)=O` (stereo not given) [Tianeptine sodium], the “z-score of subpopulation abundance” value was -0.28. Then `CC(=O)O[C@H]1C[C@@H]2CC[C@@H]3[C@H](CC[C@@]4(C)[C@H]3C[C@H]([N+]3(C)CCCCC3)[C@@H]4OC(C)=O)[C@@]2(C)C[C@@H]1[N+]1(C)CCCCC1` [Pancuronium dibromide], with -0.63; and `CC[C@H]1CN2CC[C@]3(C(=O)Nc4ccccc43)[C@@H]2C[C@@H]1/C(=C\OC)C(=O)OC` [Rhynchophylline], with -0.08. Next, `CC1(C)SC2C(N)C(=O)N2C1C(=O)O` (stereo not given) [6-Aminopenicillanic acid]: 0.55. Then `CN(C)C(=O)Oc1ccc[n+](C)c1` [Pyridostigmine Bromide], with 0.16; and `CN[C@@H]1[C@@H](O)[C@@H](O[C@@H]2[C@@H](O)[C@H](O[C@H]3O[C@H]([C@@H](C)O)[C@@H](O)[C@H](O)[C@H]3N)[C@@H](N)C[C@H]2N)OC[C@]1(C)O` [Geneticin (G418 Sulfate)], with -0.21. Regarding `CN(C)[C@@H]1C(=O)C(C(N)=O)=C(O)[C@@]2(O)C(=O)C3=C(O)c4c(O)cccc4[C@@](C)(O)[C@H]3[C@H](O)[C@@H]12` [Oxytetracycline (Terramycin)], the “z-score of subpopulation abundance” value was 1.45.

With `CN(C)[C@@H]1C(=O)C(C(N)=O)=C(O)[C@@]2(O)C(=O)C3=C(O)c4c(O)cccc4[C@@](C)(O)[C@H]3[C@H](O)[C@@H]12` [Oxytetracycline Dihydrate], the “z-score of subpopulation abundance” value is 0.31. Then `CCOC(=O)Nc1ccc(NCc2ccc(F)cc2)cc1N` [Retigabine 2HCl], with 1.44.
